The results in this text go back to PubChem BioAssay (NCI).

Molecules are shown by their SMILES. This is part of a sample that, as a whole, favours compounds with a hit. Of some 83,000 tested, about 20% had one in any assay.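 Values shown are percent growth following 48 h exposure of cells in 96-well plates to a single concentration of compound; below 10 was considered active.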 Active and inactive are the calls of the source.

This assay relates to HT29 colon. The assay can be described thus: NCI-60 one-dose screen, 48 h (100 = growth as untreated, 0 = no growth, -100 = all killed). The following applies: 10 µM unless noted.
As for `CC(C)(C)c1ccc(OCCCCCCCN2CCNCC2)cc1`, the growth was 6.93% (active). The figure for `O=Cc1nc2ccccc2[nH]1` is 91% (inactive). The figure for `C[C@]12CC[C@@H]3c4ccc(O)cc4CC[C@H]3[C@@H]1C[C@H](O)[C@@H]2O` is 109% (inactive); for `Cn1c(=O)c2c(ncn2CCC(=O)Nc2ccc(F)cc2)n(C)c1=O` it is 94% (inactive); for `CN(C)CCCCC(C(=O)CBr)(c1ccccc1)c1ccccc1` it is 8.94% (active). Regarding `C[C@@H]1CCCCCCCCC[C@H](O)C(=O)C[C@@H](SC[C@@H](O)C(=O)O)C(=O)O1`, the growth is 82.1% (inactive). The figure for `O=C(N/N=C/c1ccccc1SSc1ccccc1/C=N/NC(=O)c1ccccc1)c1ccccc1` is 43.3% (inactive).

Regarding `CC/C=C\C[C@H]1CC=C2C(=O)C=C[C@@H]2CC=CCCCC(=O)O[C@@H](CCCCC)CC=C2C(=O)C=C[C@@H]2CC=CCCCC(=O)O[C@@H](CCCCC)CC=C2C(=O)C=C[C@@H]2CC=CCCCC(=O)O[C@@H](CCCCC)CC=C2C(=O)C=C[C@@H]2CC=CCCCC(=O)O1`, the growth was 2.5% [7.9 µM] (active). The figure for `COc1ccc(NC(=S)N/N=C/c2ccccc2SSCCC(=O)OC[C@H]2O[C@H](O)[C@H](O)[C@@H](O)[C@@H]2O)cc1` is 102% (inactive); for `Fc1ccc(Nc2nnc(-c3ccc(Cl)cc3)o2)cc1` it is 94.7% (inactive).

As to `COC(=O)[C@]12CC[C@@H](C)[C@H](C)[C@@H]1C1=CC[C@@H]3[C@@](C)(CC#N)C4=C(C[C@@]3(C)[C@]1(C)CC2)OC[C@]4(C)C=O`, the growth was -20.7% (active). The same measure for `COc1ccc(/C=C/C(=O)NCC(C)O)cc1` (centres undefined): 95.1% (inactive); for `COc1cnc2c(c1)C(=O)c1c-2n(CCCNC(C)C)c(=O)c2cc([N+](=O)[O-])ccc12`: -33.7% (active). The figure for `Cn1cc(-c2csc(-c3cn(CCNC(=O)OC(C)(C)C)c4ccc(F)cc34)n2)c2cccnc21` is 76.2% (inactive); for `NCCn1cc(-c2nc(-c3c[nH]c4ncccc34)cs2)c2cc(F)ccc21` it is 67.2% (inactive). The figure for `Cc1cc(N2CCCCC2)nc(N(CCNc2ccnc3cc(Cl)ccc23)Cc2ccco2)n1` is 6.61% (active). As to `Fc1ccc(Nc2nc(Nc3ccc(-c4nc5ccccc5[nH]4)cc3)nc(N3CCCC3)n2)cc1`, the growth is 36.1% (inactive). `Brc1ccc2c(c1)c(-c1nc(-c3c[nH]c4ncccc34)cs1)cn2CCCN1CCCCC1`: the growth is -87.2% (active). As for `O=C1CNCCN1`, the growth was 100% (inactive). `COC(=O)[C@]12CC[C@@H](C)[C@H](C)[C@@H]1C1=CC[C@@H]3[C@@]4(C)CC(=O)[C@H](OC(=O)c5ccco5)[C@@]5(C)COC(=C45)C[C@@]3(C)[C@]1(C)CC2`: the growth is 20.1% (inactive). The figure for `NCCn1cc(-c2nc(-c3c[nH]c4ncccc34)cs2)c2cc(Br)ccc21` is 31% (inactive); for `Cc1cc(N2CCCCC2)nc(N(CCCNc2ccnc3cc(Cl)ccc23)Cc2ccco2)n1` it is 2.02% (active); for `CCCCC[C@H]1CC=C2C(=O)C=C[C@@H]2CC=CCCCC(=O)O[C@@H](CCCCC)CC=C2C(=O)C=C[C@@H]2CC=CCCCC(=O)O[C@@H](CCCCC)CC=C2C(=O)C=C[C@@H]2CC=CCCCC(=O)O1` it is -12.4% [8.75 µM] (active).

For `CCC(CC)C(=O)OC(C)COc1ccc(C(C)(C)C)cc1` (centres undefined), the growth is 71.7% (inactive).

Regarding `CC/C(=N/NC(N)=O)c1ccccc1`, the growth was 104% (inactive).

Take `N#CC1=C(N)Oc2c(sc3c(F)cccc23)C1c1ccc(Cl)cc1` (centres undefined): the growth is 15.6% (inactive). The same measure for `CCCCC[C@H]1C/C=C2/C(=O)C(Cl)=C[C@@H]2C/C=C\CCCC(=O)O[C@@H](CCCCC)C/C=C2/C(=O)C(Cl)=C[C@@H]2C/C=C\CCCC(=O)O1`: -56% (active). Turning to `c1ccc(-c2nc(Nc3ccc(-c4nc5ccccc5[nH]4)cc3)nc(N3CCOCC3)n2)cc1`, the growth was -59.9% (active). In the case of `Fc1ccc2c(c1)c(-c1nc(-c3c[nH]c4ncccc34)cs1)cn2CCCN1CCCCC1`, the growth is -38.4% (active). For the compound `CN(C)c1ccc(N=C2C=CC(=O)C=C2)cc1`, the growth was 97.1% (inactive). The same measure for `Cc1ccncc1C(=O)O`: 101% (inactive); for `COc1cc2ncnc(Nc3ccc(Oc4ccnc(C)c4)c(C)c3)c2cc1NC(=O)CC1CCSS1` (centres undefined): -80.7% (active); for `O=C1Nc2ccccc2/C1=C/c1cn(CCCn2c3ccccc3c(=O)c3ccccc32)c2ccccc12`: 91.8% (inactive). The same measure for `CCCCC[C@H]1CC=C2C(=O)C(Cl)=C[C@@H]2CC=CCCCC(=O)O[C@@H](CCCCC)CC=C2C(=O)C(Cl)=C[C@@H]2CC=CCCCC(=O)O[C@@H](CCCCC)CC=C2C(=O)C(Cl)=C[C@@H]2CC=CCCCC(=O)O1`: 44.4% [8 µM] (inactive).

With `O=C1c2ccccc2NC(c2cn(-c3ccccc3)nc2-c2cccs2)N1Cc1ccccc1` (centres undefined), the growth was 75% (inactive). The figure for `COC(=O)[C@]12CC[C@@H](C)[C@H](C)[C@@H]1C1=CC[C@@H]3[C@@]4(C)C[C@@H](O)[C@H](O)[C@@](C)(CO)C4=CC[C@@]3(C)[C@]1(C)CC2` is -36.6% (active).

`Cn1c(=O)c2c(nc(Br)n2CC(=O)Nc2ccc(F)cc2)n(C)c1=O`: the growth was 97.8% (inactive).

`CCN(CC)CCCCCCNc1ccnc2cc(Cl)ccc12`: the growth is 27% (inactive). Turning to `C#CCC(C)(O)/C=C/C1=C(C)CCCC1(C)C` (centres undefined), the growth was 86.2% (inactive).
